High-throughput results deposited in PubChem BioAssay by National Center for Advancing Translational Sciences (NCATS).
This is a sample that favours compounds with a hit; in the whole collection about 7.4% have one here.
SMN2 splice up = SMN2 splice variant enhancement. Potency, µM (highest dose often 46.1 µM), for inactives: at the top dose activity change, positive = activation, actives largely listed as activators. 2.8% of 210,000 active. HEK293 SMN2-luciferase splicing reporter, luminescence, 30-36 h; note: % of control where 0% means no effect; nearly all actives have a fitted effect of over 55% in size
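HEK293 cells carry an SMN2 minigene-luciferase reporter in which exon 7 inclusion puts luciferase in frame. Cells were seeded at 2000 cells/well, attached for 10-12 hours, then exposed to compounds for 30-36 hours at 37C before ONE-Glo luminescence.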
Rab9 prom act = activates the Rab9 promoter; AID 485297; Potency, µM (series often up to 9.22 µM), for inactives: at the highest dose activation, negative = inhibition, usual class: activators; 2.8% of 320,000 active; Huh7 Rab9 promoter-luciferase reporter, luminescence, 24 h; note: % of control where 0% means no effect; nearly all actives have a fitted effect of over 60% in size
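Cell-based reporter: Huh7 stable for Rab9 promoter-driven luciferase, plated in reduced-serum medium with 10% FBS at 1500 cells/well, compound-treated 24 h at 37 °C, luminescence read after 10 min reagent.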
ELG1 genotoxic = inducers of genotoxicity in HEK293T ELG1-luciferase cells | HEK293T ELG1-luciferase reporter, luminescence, 16 h | Potency, µM (highest dose often 46 µM), for the others: at the top dose activity change, positive = activation, actives largely listed as activators | 1.3% of 330,000 active; note: % of control where 0% means no effect; nearly all actives have a fitted effect of over 60% in size
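16 hr compound incubation (37 °C, 5% CO2) of HEK293T cells carrying luciferase-tagged ELG1; luciferase then measured by ONE-Glo luminescence after 30 min at RT.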
NPC1 promoter act = NPC1 promoter activation; Huh7 NPC1 promoter luciferase reporter, 24 h; 2.4% of 320,000 active; AID 485313; Potency, µM (top dose mostly 9.22 µM), inactives show at the top dose activation, usual class: activators; note: % of control where 0% means no effect; nearly all actives have a fitted effect of over 60% in size
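Compounds in DMSO were transferred onto Huh7 NPC1-luciferase reporter cells pre-incubated 2 h; after 24 h at 37 °C, Amplite reagent was dispensed and luminescence recorded 10 min later.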
FLuc counter = firefly luciferase modulation, counter-screen for miR-21 project. 6.9% of 360,000 active. AID 588342. P08659. purified FLuc, Km substrates, luminescence inhibition. Potency, µM (doses to about 57.5 µM), without a hit: top-dose activity change, negative = inhibition, usual class: inhibitors;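 note: plate controls were vehicle for no effect and reference inhibitor for full effect; nearly all actives have a fitted effect of over 55% in size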
Target sequence (P08659 whole entry, looked up): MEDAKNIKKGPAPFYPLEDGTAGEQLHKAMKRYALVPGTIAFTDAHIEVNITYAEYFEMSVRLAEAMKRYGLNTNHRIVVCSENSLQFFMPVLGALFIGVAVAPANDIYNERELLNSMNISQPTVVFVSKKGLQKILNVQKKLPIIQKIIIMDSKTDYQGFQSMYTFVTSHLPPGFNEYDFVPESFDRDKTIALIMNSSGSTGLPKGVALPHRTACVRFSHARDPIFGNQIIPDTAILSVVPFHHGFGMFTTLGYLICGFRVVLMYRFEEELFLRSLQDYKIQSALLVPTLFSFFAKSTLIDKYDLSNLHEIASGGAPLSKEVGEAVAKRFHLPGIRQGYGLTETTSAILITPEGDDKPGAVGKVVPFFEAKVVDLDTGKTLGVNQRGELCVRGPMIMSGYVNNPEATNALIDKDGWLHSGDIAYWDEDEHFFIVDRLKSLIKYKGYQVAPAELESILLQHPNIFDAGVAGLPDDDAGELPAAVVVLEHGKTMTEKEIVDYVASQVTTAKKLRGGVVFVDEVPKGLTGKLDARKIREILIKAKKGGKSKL
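Biochemical qHTS of compounds, final roughly 60 µM downward over six points, against 10 nM purified firefly luciferase using Km concentrations of substrates (10 uM D-luciferin, 10 uM ATP) in Tris acetate pH 7.5 buffer; luminescence output.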
* = called active by the depositor; u = inconclusive; x = no result given; [ ] = remark or other dose. Calls come from the whole dose curve; as a rule, active = well fitted curve in the direction sought with a large enough effect; inconclusive = small, poorly fitted or top-dose-only effect, or another doubt; inactive = no such curve, though single readings can be large; an effect the other way counts as inactive or inconclusive. Potency is the fitted concentration of half-maximal effect.

SMILES	SMN2 splice up	Rab9 prom act	ELG1 genotoxic	NPC1 promoter act	FLuc counter
c1ccc(-c2c3ccccc3nc3[nH]c4ccccc4c23)cc1	-19%	-2%	2%	0%	-22%
Cc1ccc(C(=O)NCCc2c[nH]c3ccccc23)c(C)c1	x	3.2µM*	9%	1.6µM*	6.7µM*
O=C(Nc1ccc(Br)cc1)Nc1ccccc1F	x	2.8µM*	u	1.6µM*	4.8µM*
COc1ccc(-c2csc3nc(-c4cccnc4)nc(N4CCC(C(N)=O)CC4)c23)cc1OC	14µM*	-3%	-2%	-1%	2%
Cc1ccc(C)c(-c2nn(CC(=O)Nc3cc(F)ccc3F)c(=O)c3c2CCCC3)c1	8%	x	x	x	-4%
COc1cccc(/C=C2\Oc3ccc(O)cc3C2=O)c1O	x	u	u	u	3.4µM*
O=C(Nc1ccon1)c1cc2c(s1)CCCC2	6.3µM*	1.1µM*	1.3µM*	1.4µM*	3µM*
Cc1nn2c(-c3cccnc3)ccnc2c1-c1ccccc1	17%	29%	4%	22%	11µM*
CCCCn1c(N)c(N(CCOC)C(=O)c2ccc(C)o2)c(=O)[nH]c1=O	x	4%	8%	-4%	6%
Cc1ccc(C(=O)Nc2ncc(Cc3ccccc3)s2)o1	x	3.2µM*	u	1.4µM*	0.95µM*
CC(=O)Nc1ccc2nc(NC(=O)CN3CCOCC3)sc2c1	x	17%	-1%	1%	-5%
Cc1cccc(NC(=O)c2cccc(C(=O)Nc3cccc(C)c3)c2)c1	x	-3%[1.84 µM]	3%	2%	-8%
COc1ccc(NC(=O)c2ccc(C)cc2Cl)c([N+](=O)[O-])c1	12%	u	u	u	6µM*
COc1ccc(NS(=O)(=O)c2cc(NS(=O)(=O)c3cccs3)ccc2C)cc1	x	-3%	1%	6%	4%
Cc1csc(NS(=O)(=O)c2ccc(Cl)cc2)n1	x	9%	-5%	-4%	1%
Cc1cccc(OCC(=O)N(C)CC(=O)Nc2cccc(F)c2)c1C	x	-4%	1%	1%	-17%
CC(=C\c1ccccc1)/C=C1/SC(=S)N(C(C(=O)O)C(C)C)C1=O (stereo not drawn)	-2%	1%	0%	1%	27µM*
CC(C)(C)c1ccc(C(=O)N2CCN(C(=O)c3ccco3)CC2)cc1	x	1%	-4%	-7%	-4%
COC(=O)c1ccc(OC(=O)/C=C/c2ccco2)cc1	x	1%	3%	0%	2.4µM*
N/C(=N\OC(=O)/C=C/c1ccccc1)c1ccncc1	3%	1.8µM*	u	3.2µM*	6µM*
O=C(c1ccco1)N1CCN(c2nc3ccsc3c(=O)s2)CC1	23%	18%	16%	1%	-17%
Cc1ccc(-c2csc(NC(=O)c3cccc(S(=O)(=O)N4CCN(C)CC4)c3)n2)cc1	-70%	1%	-5%	-5%	-19%
Cc1cc(Cl)ccc1OCC(=O)NNC(=O)c1cccnc1	x	17%	-4%	1%	19µM*
COc1cccc(-c2noc(C3CCCN(C(=O)c4cccc(F)c4)C3)n2)c1 (stereo not drawn)	x	5%	1%	14%	-15%
O=S(=O)(Nn1c(O)c(C=C2N=c3ccccc3=N2)sc1=S)c1ccccc1	x	1%	-5%	-2%	15µM*
SMILES	SMN2 splice up	Rab9 prom act	ELG1 genotoxic	NPC1 promoter act	FLuc counter
COc1ccc(C2NC(=O)N(C)C3=C2C(=O)N(c2ccccc2)C3)cc1 (stereo not drawn)	-2%	x	x	x	-8%
COc1cccc(/C=C/C(=O)OCC(=O)Nc2cccc(S(=O)(=O)N(C)C)c2)c1	-21%	-7%	22%	0%	11µM*
Cc1sc(NC(=O)C2CCCCC2)c(C#N)c1-c1ccccc1	u	4µM*	u	u	6.7µM*
CCOc1ccc2oc(C(=O)N(CC)CC(=O)Nc3c(F)cccc3F)c(C)c2c1	x	2%	-1%	-3%	-3%
COc1cccc(NC(=O)Nc2ccc3snnc3c2)c1	19%	x	x	x	17µM*
O=C(NC1CCCCC1)c1cc(-c2cccs2)on1	x	2µM*	u	3.2µM*	u
COc1ccc(CNC(=O)Cc2c(C)c3c(cc(C)c4c(C)c(C)oc43)oc2=O)cc1OC	5%	x	x	x	6%
C1COC1	-4%	x	x	x	x
Cc1ccc(C#N)c(SCC(=O)Nc2nccs2)n1	1.8µM*	0.45µM*	1.8µM*	0.79µM*	-11%
COc1ccc(NC(=O)CCCc2nnc3n(CCC(C)C)c(=O)c4sccc4n23)cc1Cl	x	x	x	x	-4%
COc1cccc2cc(C(=O)Nc3cccc(C)n3)c(=O)oc12	-8%	u	2.3µM*	22%	0.21µM*
Cc1c(C)c(C)c(C(=O)c2ccc(NC(=O)c3ccccc3C(=O)O)cc2)c(C)c1C	x	-3%	1%	-5%	-1%
COc1nc(-c2ccccc2)ccc1-c1noc(-c2cccnc2)n1	x	u	-4%	27%	u
Cc1ccc(C(=O)N/C(=C\c2ccco2)C(=O)NCCc2c[nH]c3ccccc23)cc1	17%	0%	3%	1%	15µM*
COc1ccc2cc(-c3[nH]ncc3CN3CCCCO3)ccc2c1	x	u	12%	18%	15µM*
CC1CCC(NC(=O)c2ccc3c(c2)N(Cc2cccc(Cl)c2)C(=O)c2ccccc2S3(=O)=O)CC1 (stereo not drawn)	x	x	x	x	-8%
CCN1C(=NCCN2CCOCC2)N[C@@H](CCc2ccccc2)C(C(=O)OC)=C1C	x	-9%	x	0%	-1%
Cc1cc(NC(=O)c2cccc(Cl)c2)n[nH]1	x	2.5µM*	u	2.8µM*	19µM*
Cc1cc(N2CCOCC2)nc2ccc(NC(=O)C3CCC(C)CC3)cc12 (stereo not drawn)	-16%	5%	-2%	-7%	1%
COc1ccc(NC(=O)c2ccco2)cc1NC(=O)c1ccccc1F	x	1%	3%	0%	-12%
Cc1ccccc1OCC(O)CO (stereo not drawn)	-16%	x	x	x	x
COc1ccc(-c2cc(-c3c(O)c(OC)c4occc4c3OC)[nH]n2)cc1OC	-12%	11%	-5%	3%	17µM*
Cc1cccnc1NC(=O)CCNC(=O)c1ccccc1Cl	x	7%	4%	1%	3%
CCCc1cc(=O)[nH]c(SCC(=O)NCCN2C(=O)CSC2=O)n1	x	x	3%	x	x
CC(=O)Nc1cccc(N/C=C(\C=O)c2nc3ccccc3o2)c1	u	19%	11%	15%	19µM*
O=[N+]([O-])c1ccc(Cl)c(-c2ccc(/C=N/c3c(-c4ccco4)nc4ccccn34)o2)c1	22%	u	2%	19%	-19%
Cc1ccc(C)c(NC(=O)Nc2cccc(-c3cn4cccnc4n3)c2)c1	-4%	x	x	x	-3%
O=C(Oc1ccc2c3c(c(=O)oc2c1)CCCC3)c1ccco1	6%	-1%	1%	-5%	17µM*
COc1cccc(NC(=O)Nc2cccc(C(=O)O)c2)c1	x	u	-10%	u	0.17µM*
Nc1cc(N)cc(C(=O)OCC(=O)Nc2cc(S(=O)(=O)N3CCCCC3)ccc2Cl)c1	-4%	-2%	-6%	-3%	17µM*
